# In PubChem BioAssay (NCATS):
# Several values for one entry are separate records, joined by “and”; a condition that tells them apart may be missing. Equal entries are not always repeated. Results filed as inconclusive are left out. Entries that show only a call come without a potency. Activity calls are given as the source filed them. Unless noted, calls follow the shape of the full dose curve.
# How the values were obtained:
# [1] = molecular target: Glucocorticoid receptor (Homo sapiens) (UniProt P04150); assay: qHTS assay for small molecule agonists of glucocorticoid receptor signaling (AID 588532; active = well fitted curve in the direction sought with a large enough effect in the signal ratio, with a control signal flat; the % refers to the signal ratio); conditions: HeLa MMTV-bla, beta-lactamase ratio, agonist, 18 h; stronger effect = higher value; percent of dexamethasone control, DMSO zero
# Procedure, shortened: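 Cells were plated and rested 3-5 h at 37 C, compounds were added in titration and incubated 18 h, then CCF4 substrate was loaded for 2 h at RT before reading blue/green fluorescence. EC50 came from Hill-equation fitting.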
# [2] = molecular target: Glucocorticoid receptor (Homo sapiens) (UniProt P04150); assay: qHTS assay for small molecule antagonists of glucocorticoid receptor signaling (AID 588533; active = well fitted inhibition curve with a large enough effect in the signal ratio, with a control signal flat, not every such curve was filed as active; the % refers to the signal ratio)
# Procedure, shortened: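 Antagonist-mode qHTS: compound titrations added to GRE-bla HeLa cells, then dexamethasone 2 nM final; 18 h, 37 C. CCF4 FRET fluorescence normalized to dexamethasone and DMSO; IC50 from Hill fit.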
# [3] = qHTS assay for small molecule antagonists of peroxisome proliferator-activated receptor delta signaling (AID 588535; active = well fitted inhibition curve with a large enough effect in the signal ratio, with a control signal flat, not every such curve was filed as active; the % refers to the signal ratio; also: potency is read from the fitted curve at half-maximal effect;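 as to max response: cells co-treated with a PPAR-delta agonist as stimulator during compound exposure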); conditions: HEK293T PPARd-UAS-bla, beta-lactamase FRET ratio, 18 h; 460 nm channel
# Procedure, shortened: (§1)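 Cells were seeded at 4000 per well in assay medium containing 2% charcoal/dextran FBS and held 5 hrs at 37 C. Compounds were then added for 18 hrs. CCF4 substrate was applied for 2 hrs at room temperature before fluorescence reading.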
# [4] = molecular target: Peroxisome proliferator-activated receptor delta (Homo sapiens) (UniProt Q03181); assay: as above
# Procedure, shortened: as §1
# [5] = molecular target: Peroxisome proliferator-activated receptor gamma (Homo sapiens) (UniProt P37231); assay: qHTS assay for small molecule agonists of peroxisome proliferator-activated receptor gamma signaling (AID 588536; active = well fitted curve in the direction sought with a large enough effect in the signal ratio, with a control signal flat, not every such curve was filed as active; the % refers to the signal ratio)
# Procedure, shortened: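 HEK293 UAS-bla reporter line, 1% charcoal/dextran FBS; titration, 16 h, 37 C; CCF4 loading 2 h RT; fluorescence 460/530 nm. Normalized to rosiglitazone 2 uM = 100%, DMSO = 0%.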
# [6] = molecular target: Vitamin D3 receptor (Homo sapiens) (UniProt P11473); assay: qHTS assay for small molecule antagonists of vitamin D receptor signaling (AID 588541);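 also: receptor activated by calcitriol during compound treatment; series mostly up to about 77 µM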
# Procedure, shortened: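 VDR-UAS-bla HEK293T cells in 2% charcoal-stripped FBS were stimulated with 1-alpha,25-dihydroxyvitamin D3 (3 nM final) plus compound for 16 h at 37 C. The beta-lactamase CCF4 readout was normalized to 50 nM agonist and DMSO, and Hill fits gave IC50.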
# [7] = molecular target: Vitamin D3 receptor (Homo sapiens) (UniProt P11473); assay: qHTS assay for small molecule agonists of vitamin D receptor signaling (AID 588543)
# Procedure, shortened: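 VDR-UAS-bla HEK293T cells, 2000/well, 2% charcoal-stripped FBS; compound titration 16 h at 37 C; CCF4 beta-lactamase ratio read. Normalized to 50 nM 1-alpha,25-dihydroxyvitamin D3 (100%) and DMSO; Hill fit gives EC50, efficacy.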
# [8] = molecular target: Peroxisome proliferator-activated receptor gamma (Homo sapiens) (UniProt P37231); assay: qHTS assay for small molecule antagonists of peroxisome proliferator-activated receptor gamma signaling (AID 588537; active = well fitted inhibition curve with a large enough effect in the signal ratio, with a control signal flat, not every such curve was filed as active; the % refers to the signal ratio;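 also: reporter cells co-stimulated with 50 nM rosiglitazone agonist during compound treatment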)
# Procedure, shortened: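 Step one: plate 3000 HEK293 UAS-bla cells per well in medium with 1% stripped serum and hold 6-6.5 h at 37 C. Step two: add compound and 50 nM agonist for 16 h. Step three: CCF4 loading, fluorescence read.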
# Chain of Peroxisome proliferator-activated receptor delta (Homo sapiens) (Q03181 whole entry, looked up): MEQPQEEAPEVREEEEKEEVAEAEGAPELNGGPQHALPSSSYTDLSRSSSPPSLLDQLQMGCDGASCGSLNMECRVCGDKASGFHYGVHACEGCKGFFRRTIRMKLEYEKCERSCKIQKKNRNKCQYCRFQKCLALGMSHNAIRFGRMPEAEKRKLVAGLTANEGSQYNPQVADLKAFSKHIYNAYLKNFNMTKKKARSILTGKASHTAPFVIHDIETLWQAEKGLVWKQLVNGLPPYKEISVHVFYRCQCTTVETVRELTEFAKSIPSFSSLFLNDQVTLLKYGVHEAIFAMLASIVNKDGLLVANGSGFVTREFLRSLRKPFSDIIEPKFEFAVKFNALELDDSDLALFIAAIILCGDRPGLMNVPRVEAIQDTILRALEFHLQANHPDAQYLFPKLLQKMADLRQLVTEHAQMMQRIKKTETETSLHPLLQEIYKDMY
# Chain of Peroxisome proliferator-activated receptor gamma (Homo sapiens) (P37231 whole entry, looked up): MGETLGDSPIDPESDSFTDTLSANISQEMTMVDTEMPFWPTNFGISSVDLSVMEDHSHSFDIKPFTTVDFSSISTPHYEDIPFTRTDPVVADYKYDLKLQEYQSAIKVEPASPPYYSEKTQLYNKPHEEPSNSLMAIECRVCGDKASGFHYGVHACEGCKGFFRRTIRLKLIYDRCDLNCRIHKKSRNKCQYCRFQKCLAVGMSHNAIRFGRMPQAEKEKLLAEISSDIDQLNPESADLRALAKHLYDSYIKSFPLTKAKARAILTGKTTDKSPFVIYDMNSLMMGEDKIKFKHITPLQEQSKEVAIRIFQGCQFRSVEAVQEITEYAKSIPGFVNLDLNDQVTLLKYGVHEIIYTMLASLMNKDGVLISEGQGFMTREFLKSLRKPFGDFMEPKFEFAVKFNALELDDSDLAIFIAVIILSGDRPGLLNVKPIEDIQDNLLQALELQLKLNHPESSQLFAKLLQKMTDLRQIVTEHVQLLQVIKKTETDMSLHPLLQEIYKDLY
# Chain of Vitamin D3 receptor (Homo sapiens) (P11473 whole entry, looked up): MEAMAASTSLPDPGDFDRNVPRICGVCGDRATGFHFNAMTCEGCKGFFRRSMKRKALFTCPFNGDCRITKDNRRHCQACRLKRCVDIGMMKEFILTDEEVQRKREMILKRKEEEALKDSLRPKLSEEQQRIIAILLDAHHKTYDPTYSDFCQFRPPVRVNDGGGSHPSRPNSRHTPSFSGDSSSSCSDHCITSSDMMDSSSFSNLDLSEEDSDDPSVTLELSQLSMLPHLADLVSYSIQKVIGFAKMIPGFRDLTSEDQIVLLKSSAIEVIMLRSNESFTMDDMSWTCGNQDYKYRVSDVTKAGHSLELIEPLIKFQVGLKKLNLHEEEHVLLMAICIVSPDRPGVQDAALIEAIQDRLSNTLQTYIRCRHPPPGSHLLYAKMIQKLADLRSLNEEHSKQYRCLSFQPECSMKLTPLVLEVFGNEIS
# Chain of Glucocorticoid receptor (Homo sapiens) (P04150 whole entry, looked up): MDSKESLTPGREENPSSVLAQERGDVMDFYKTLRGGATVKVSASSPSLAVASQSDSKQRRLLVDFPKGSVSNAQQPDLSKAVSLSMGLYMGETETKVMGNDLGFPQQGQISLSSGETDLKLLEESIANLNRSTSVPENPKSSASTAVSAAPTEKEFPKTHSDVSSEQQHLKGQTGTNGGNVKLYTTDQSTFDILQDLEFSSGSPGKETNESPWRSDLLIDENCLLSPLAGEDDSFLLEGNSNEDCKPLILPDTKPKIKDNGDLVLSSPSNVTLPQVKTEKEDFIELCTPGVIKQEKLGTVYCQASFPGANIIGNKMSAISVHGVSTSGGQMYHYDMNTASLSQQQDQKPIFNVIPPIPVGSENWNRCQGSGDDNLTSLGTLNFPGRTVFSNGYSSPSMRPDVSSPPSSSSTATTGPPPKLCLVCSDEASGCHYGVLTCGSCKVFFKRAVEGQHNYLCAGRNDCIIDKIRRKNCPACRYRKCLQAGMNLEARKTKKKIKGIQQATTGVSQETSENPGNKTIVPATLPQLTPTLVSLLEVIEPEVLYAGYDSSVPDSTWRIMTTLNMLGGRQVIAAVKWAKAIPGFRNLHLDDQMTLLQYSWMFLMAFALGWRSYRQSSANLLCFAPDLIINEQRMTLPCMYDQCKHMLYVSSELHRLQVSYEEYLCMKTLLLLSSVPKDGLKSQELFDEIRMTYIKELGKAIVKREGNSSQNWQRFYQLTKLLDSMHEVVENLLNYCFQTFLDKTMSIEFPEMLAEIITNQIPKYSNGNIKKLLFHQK
Compound,activation [1],outcome [2],max response [3],Potency [4],outcome [5],outcome [6],outcome [7],outcome [8]
CC(O)COC(C)(C)C (centres undefined),-7.34% (inactive),inactive,-1.74%,inactive,inactive,inactive,inactive,–
CC(C)N(C)C,0.0793% (inactive),inactive,-0.77%,inactive,inactive,–,inactive,inactive
Fc1ccccc1,1.06% (inactive),inactive,0.384%,inactive,–,inactive,–,–
C=CCOC(=O)COCCC(C)C,-3.64% (inactive),inactive,79.8%,inactive,inactive,–,–,–
CNc1ccccc1,19.8% (inactive),inactive,-16.9%,inactive,inactive,inactive,inactive,–
CC(C)=CCC/C(C)=C/C=O,-2.98% (inactive) and -2.55% (inactive),inactive,-1.69% and 16.6%,inactive,inactive,inactive,inactive,–
O=C(O)c1ccc(C(=O)O)cc1,6.51% (inactive) and -2.73% (inactive),inactive,14.5% and 21.9%,inactive,inactive,inactive,inactive,inactive
ICCc1ccccc1,-2.34% (inactive),inactive,13.6%,inactive,inactive,inactive,inactive,–
Cc1c(N)cccc1[N+](=O)[O-],-3.4% (inactive),inactive,-31.1%,inactive,inactive,–,–,–
CC(=O)OCCC(C)C,4.89% (inactive),inactive,-13.3%,inactive,inactive,–,–,–
Cc1ccc([N+](=O)[O-])c(N)c1,-0.729% (inactive),inactive,-3.65%,inactive,inactive,inactive,inactive,–
O=C(O)c1cccc(Cl)c1Cl,6.71% (inactive),inactive,5.12%,inactive,inactive,inactive,inactive,inactive
O=C1OC(=O)c2cc([N+](=O)[O-])ccc21,5.66% (inactive),inactive,9.55%,inactive,inactive,inactive,inactive,inactive
CCCCC(=O)N(C)C,-1.2% (inactive),inactive,-15%,inactive,inactive,inactive,inactive,–
O=[N+]([O-])c1ccc(Cl)cc1Cl,2.45% (inactive),inactive,2.66%,inactive,inactive,–,–,–
CCc1ccccc1,-5.09% (inactive),inactive,15%,inactive,inactive,inactive,inactive,–
Cc1cccc2sc(N)nc12,-9.53% (inactive),inactive,24.8%,inactive,inactive,inactive,inactive,inactive
O=Nc1ccc(NO)cc1,5.11% (inactive),inactive,-72.9%,12.6 µM (active),inactive,inactive,inactive,–
C[C@@H]1O[C@@H](O[C@@H]2[C@@H](O)[C@H](OCCc3ccc(O)c(O)c3)O[C@H](CO[C@@H]3O[C@H](CO)[C@@H](O)[C@H](O)[C@H]3O)[C@H]2OC(=O)/C=C/c2ccc(O)c(O)c2)[C@H](O)[C@H](O)[C@H]1O,2.75% (inactive),inactive,20.8%,inactive,inactive,inactive,inactive,–
O=C1OC(=O)c2c(Br)c(Br)c(Br)c(Br)c21,-2.08% (inactive) and -7.32% (inactive),inactive,19.7% and -28%,inactive,inactive,inactive,inactive,–
C=CC(=O)NC(C)C,2.34% (inactive),inactive,-15.9%,inactive,inactive,inactive,inactive,inactive
COc1ccc(OC)cc1,-0.922% (inactive),inactive,-6.1%,inactive,inactive,inactive,inactive,–
CCOCC(=O)O,2.71% (inactive),inactive,-19%,inactive,inactive,inactive,inactive,inactive
Cc1cc(C(=O)O)ccc1[N+](=O)[O-],1.49% (inactive),inactive,13.2%,inactive,inactive,inactive,inactive,–
